# Reference: PubChem BioAssay
# “And” between values parts separate entries of the source, which are not always exact repeats. Identical values can stand only once.
# Test: differential killing of epithelial or mesenchymal cells, primary screen, imaging, PC-3E GFP, TEM4-18 mCherry, co-culture (AID 1345086);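 also: cells exposed to compound for 72 h before imaging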
# Conditions: imaging cell counts, measured here: mesenchymal TEM4-18 mCherry cell survival, at 1 µM
row,SMILES,normalised cell number
1,COc1ccc(C(=O)NCc2ccc(OCCN(C)C)cc2)cc1OC,1.1
2,CN1CCN(c2c(F)cc3c(=O)c(C(=O)O)cn4c3c2SCC4)CC1,1.07 and 0.95
3,CC(=O)NS(=O)(=O)c1ccc(N)cc1,1.31
4,CCN1CCN(c2cc3c(cc2F)c(=O)c(C(=O)O)cn3C2CC2)CC1,1.23
5,CC(=O)OCC(=O)NCCCOc1cccc(CN2CCCCC2)c1,1
6,Clc1ccc2c(c1)CCc1cccnc1C2=C1CCNCC1,0.98 and 1.15
7,CCc1c(C)[nH]c2c1C(=O)C(CN1CCOCC1)CC2 (stereo unspecified),0.96
8,CC(C)(C(=O)c1cccnc1)c1cccnc1,1.04
9,CC(Oc1c(Cl)cccc1Cl)C1=NCCN1 (stereo unspecified),1.17
10,COC(=O)C1=C(C)NC(C)=C(C(=O)OCC(C)C)C1c1ccccc1[N+](=O)[O-] (stereo unspecified),1.08
11,COc1cc2c(cc1OC)C(=O)C(CC1CCN(Cc3ccccc3)CC1)C2 (stereo unspecified),1.09
12,COc1ccc(CN2CCN(C(c3ccc(F)cc3)c3ccc(F)cc3)CC2)c(OC)c1OC,1.03
13,Cc1cccc(C)c1NC(=O)C(C)N (stereo unspecified),0.88
14,CCN(CC)CCNC(=O)c1cc(Cl)c(N)cc1OC,1.12
15,NC1CCN(c2nc3c(cc2F)c(=O)c(C(=O)O)cn3-c2ccc(F)cc2F)C1 (stereo unspecified),1.02
16,C[C@H]1COc2c(C3(N)CC3)c(F)cc3c(=O)c(C(=O)O)cn1c23,1.28 and 0.94
